Compounds with a hit are over-represented: about 3% of the library has one in this group of screens.
DAGLB inhibitor – diacylglycerol lipase beta (human) inhibition; HEK293T DAGLB membrane lysate, EnzChek fluorogenic substrate; inhibition, % at 5.17 µM; Q8NCG7; actives 0.059% (n = 340,000); in the data active = inhibition above about 34%;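 note: 0% = enzyme with vehicle and 100% = wells lacking enzyme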
PAFAH1B2 inh – inhibitors of human PAFAH1B2. P68402. recombinant PAFAH1B2, FP-rhodamine activity probe, fluorescence polarization. inhibition, % at 3.39 µM. actives 1.2% (n = 340,000). AID 492953;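 active = inhibition above the mean of all tested compounds plus 3 SD, cut at about 24% in these data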;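 note: 0% = enzyme with DMSO and 100% = wells lacking PAFAH1B2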
PAFAH2 FP inh – inhibitors of human PAFAH2; actives 0.99% (n = 340,000); inhibition, % at 3.39 µM; recombinant PAFAH2, FP-rhodamine activity probe, fluorescence polarization; Q99487;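 active = inhibition above the mean over all tested compounds plus 3 SD, cut at about 30% in these data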;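 note: inhibitors block probe labeling of enzyme so polarization drops; 0% = enzyme with DMSO and 100% = wells lacking PAFAH2 protein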
PAFAH1B3 inh – blocks human PAF acetylhydrolase 1B catalytic subunit 3 | recombinant PAFAH1B3, FP-rhodamine probe, fluorescence polarization | AID 492972 | actives 0.28% (n = 340,000) | Q15102 | inhibition, % at 3.39 µM;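 active = inhibition above the screen-wide average of all tested compounds plus 3 SD, cut at about 25% in these data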;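 note: 0% = enzyme with DMSO only and 100% = wells lacking PAFAH1B3 protein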
Target sequence (Q15102 whole entry, looked up): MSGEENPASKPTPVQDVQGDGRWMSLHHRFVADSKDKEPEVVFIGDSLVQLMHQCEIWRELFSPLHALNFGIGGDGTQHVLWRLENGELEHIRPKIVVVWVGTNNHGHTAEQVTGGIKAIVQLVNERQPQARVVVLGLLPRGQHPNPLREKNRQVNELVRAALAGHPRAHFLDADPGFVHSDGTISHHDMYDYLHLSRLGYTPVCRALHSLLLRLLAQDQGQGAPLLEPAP
ATG4B inh – blocks human ATG4B protease cleavage of LC3 substrate; ATG4B cleavage of LC3-PLA2, NBD-HPC fluorescence, 1 h; Q9Y4P1; inhibition, % at 8.33 µM; actives 0.51% (n = 340,000); in the data active = inhibition above about 40%
pPAFAH inh – inhibitors of human plasma PAF acetylhydrolase (pPAFAH). Q13093. recombinant pPAFAH, FP-rhodamine probe fluorescence polarization. inhibition, % at 3.39 µM. actives 1.5% (n = 330,000). AID 463082;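 active = inhibition above the mean inhibition across the screen plus 3 SD, cut at about 25% in these data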;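 note: inhibitors block binding of the rhodamine activity-based probe so polarization drops; 0% = enzyme with DMSO and 100% = wells lacking pPAFAH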
Target sequence (Q13093 whole entry, looked up): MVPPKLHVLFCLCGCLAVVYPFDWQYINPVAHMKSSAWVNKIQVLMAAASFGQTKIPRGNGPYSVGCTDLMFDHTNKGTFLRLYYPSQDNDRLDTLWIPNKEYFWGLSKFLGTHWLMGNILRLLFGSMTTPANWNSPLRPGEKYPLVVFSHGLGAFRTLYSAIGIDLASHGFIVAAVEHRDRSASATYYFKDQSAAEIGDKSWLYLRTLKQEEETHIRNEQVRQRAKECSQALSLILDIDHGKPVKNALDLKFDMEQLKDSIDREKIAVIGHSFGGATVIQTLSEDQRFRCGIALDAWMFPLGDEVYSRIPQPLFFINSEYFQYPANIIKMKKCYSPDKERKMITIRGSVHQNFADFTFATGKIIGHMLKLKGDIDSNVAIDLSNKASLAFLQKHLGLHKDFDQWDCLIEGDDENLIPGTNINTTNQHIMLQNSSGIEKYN
* hit, by the source's call.

Results for Cc1ccc(NS(=O)(=O)c2ccc3c(c2)oc(=O)n3C)cc1F ?
DAGLB inhibitor: -1; PAFAH1B2 inh: 5; PAFAH2 FP inh: 8; PAFAH1B3 inh: 1; ATG4B inh: -8; pPAFAH inh: 31*

How did O=C(NCc1ccccc1)NC(=O)c1ccccc1F do in these assays?
DAGLB inhibitor: 0; PAFAH1B2 inh: 2; PAFAH2 FP inh: 3; PAFAH1B3 inh: 8; ATG4B inh: 9; pPAFAH inh: 6

Results for O=C(O/N=C1/CCCc2occc21)c1ccc(Cl)cc1Cl ?
DAGLB inhibitor: -12; PAFAH1B2 inh: 34*; PAFAH2 FP inh: 8; PAFAH1B3 inh: 2; ATG4B inh: 38; pPAFAH inh: 0

Results for O=S(=O)(c1ccc(Cl)cc1)N1CCN(CCc2ccccc2)CC1 ?
DAGLB inhibitor: -1; PAFAH1B2 inh: 28*; PAFAH2 FP inh: 1; PAFAH1B3 inh: 13; ATG4B inh: 1; pPAFAH inh: -10

How did CC(=O)Nc1ccc(NC(=O)C(C)OC(=O)C2(c3ccc(F)cc3)CCCC2)cc1 (stereo not drawn) do in these assays?
DAGLB inhibitor: 2; PAFAH1B2 inh: 41*; PAFAH2 FP inh: -2; PAFAH1B3 inh: 19; ATG4B inh: -10; pPAFAH inh: 6

How did CCCc1c(-c2ccc(O)cc2)nn(-c2ccc(O)cc2)c1-c1ccc(O)cc1 do in these assays?
DAGLB inhibitor: 2; PAFAH1B2 inh: 5; PAFAH2 FP inh: 1; PAFAH1B3 inh: 11; ATG4B inh: 14; pPAFAH inh: 33*

What do the screens show for `CC(=O)N1CCN(S(=O)(=O)c2cccc(C(=O)OCc3cccc(F)c3)c2)CC1`?
DAGLB inhibitor: 1; PAFAH1B2 inh: 9; PAFAH2 FP inh: 7; PAFAH1B3 inh: 3; ATG4B inh: -10; pPAFAH inh: 11

What do the screens show for `O=C(/C=C/c1ccc(F)cc1)NC(=S)NNC(=O)[C@H]1C[C@@H]1c1ccccc1`?
DAGLB inhibitor: 12; PAFAH1B2 inh: 59*; PAFAH2 FP inh: 0; PAFAH1B3 inh: 4; ATG4B inh: -8; pPAFAH inh: 6

Results for O=C(COC(=O)Cc1cccc(C(F)(F)F)c1)NC1CCS(=O)(=O)C1 (stereo not drawn) ?
DAGLB inhibitor: 0; PAFAH1B2 inh: 6; PAFAH2 FP inh: 1; PAFAH1B3 inh: 10; ATG4B inh: -10; pPAFAH inh: 0

What do the screens show for `CC(=O)c1cccc(CN2CCCC(CCC(=O)NCc3ccc(C)o3)C2)c1` (stereo not drawn)?
DAGLB inhibitor: 2; PAFAH1B2 inh: 7; PAFAH2 FP inh: -1; PAFAH1B3 inh: 8; ATG4B inh: 19; pPAFAH inh: 6

How did CC(C)=C1CCC(C)CC1=NNC(N)=S (stereo not drawn) do in these assays?
DAGLB inhibitor: 2; PAFAH1B2 inh: 27*; PAFAH2 FP inh: 5; PAFAH1B3 inh: 7; ATG4B inh: -12

Results for COc1ccc([C@@]2(O)c3c(ccc(CC=C(C)C)c3O)NC(=O)[C@@H]2OC)cc1 ?
DAGLB inhibitor: 0; PAFAH1B2 inh: 0; PAFAH2 FP inh: 5; PAFAH1B3 inh: 3; ATG4B inh: -31; pPAFAH inh: 11

Results for Cc1cc(NS(=O)(=O)c2ccccc2)cc(Cl)c1O ?
DAGLB inhibitor: 2; PAFAH1B2 inh: 0; PAFAH2 FP inh: -1; PAFAH1B3 inh: -1; ATG4B inh: -2; pPAFAH inh: 8

Results for Cc1ccc(S(=O)(=O)Nc2cc(C)c(O)c(S(=O)(=O)c3ccc(C)cc3)c2)cc1 ?
DAGLB inhibitor: 0; PAFAH1B2 inh: 34*; PAFAH2 FP inh: 17; PAFAH1B3 inh: 8; ATG4B inh: -4; pPAFAH inh: 5

How did O=C1/C(=C/c2ccccn2)SC(=S)N1NS(=O)(=O)c1ccccc1 do in these assays?
DAGLB inhibitor: 8; PAFAH1B2 inh: 7; PAFAH2 FP inh: 4; PAFAH1B3 inh: 10; ATG4B inh: 0; pPAFAH inh: 3

What do the screens show for `Cc1onc(-c2ccccc2)c1CNC(=O)Nc1ccccc1`?
DAGLB inhibitor: -1; PAFAH1B2 inh: 7; PAFAH2 FP inh: -2; PAFAH1B3 inh: 0; ATG4B inh: -2; pPAFAH inh: 2

How did Cc1ccc(C)c(NS(=O)(=O)c2ccc(-c3cnc(C4CC4)o3)cc2)c1 do in these assays?
DAGLB inhibitor: -1; PAFAH1B2 inh: 2; PAFAH2 FP inh: 9; PAFAH1B3 inh: 9; ATG4B inh: -8; pPAFAH inh: 33*

How did COc1cccc(NC(=O)C(=O)NCCCN2CCCC2=O)c1 do in these assays?
DAGLB inhibitor: -2; PAFAH1B2 inh: 0; PAFAH2 FP inh: 4; PAFAH1B3 inh: 9; ATG4B inh: -4; pPAFAH inh: 5

Results for COc1cccc(CN(C)C(=O)c2cc(S(=O)(=O)N3CCCC3)ccc2C)c1OC ?
DAGLB inhibitor: -1; PAFAH1B2 inh: 5; PAFAH2 FP inh: 1; PAFAH1B3 inh: 4; ATG4B inh: 0; pPAFAH inh: -3

How did CSc1nnc(-c2cccs2)n1-c1ccccc1 do in these assays?
DAGLB inhibitor: -3; PAFAH1B2 inh: 6; PAFAH2 FP inh: 1; PAFAH1B3 inh: 2; ATG4B inh: 1; pPAFAH inh: -3

Results for CC(C)c1ccc2[nH]c3c(c2c1)CCC/C3=N\NC(=O)c1ccncc1 ?
DAGLB inhibitor: 2; PAFAH1B2 inh: 9; PAFAH2 FP inh: -4; PAFAH1B3 inh: 12; ATG4B inh: 0; pPAFAH inh: 17

How did Cc1cccc(OCC(=O)NCC(=O)N/N=C/c2cc(Br)cc(Br)c2O)c1 do in these assays?
DAGLB inhibitor: 14; PAFAH1B2 inh: 34*; PAFAH2 FP inh: 13; PAFAH1B3 inh: 8; ATG4B inh: -4; pPAFAH inh: 24

What do the screens show for `Cc1ccsc1C(=O)OCC(=O)NC1CCCC(C)C1C` (stereo not drawn)?
DAGLB inhibitor: 0; PAFAH1B2 inh: 5; PAFAH2 FP inh: 85*; PAFAH1B3 inh: 6; ATG4B inh: -5; pPAFAH inh: 32*

Results for CN1CCN(S(=O)(=O)c2ccc(Br)c3ccccc23)CC1 ?
DAGLB inhibitor: -2; PAFAH1B2 inh: 2; PAFAH2 FP inh: 2; PAFAH1B3 inh: 5; ATG4B inh: -8; pPAFAH inh: -2

How did FC(F)(F)C(F)(F)C(F)(F)c1nc2nc(Cl)c(Cl)nc2[nH]1 do in these assays?
DAGLB inhibitor: 5

Results for CCCN(CC(=O)Nc1ccccc1C)C(=O)c1ccc(N2CCCCC2)c([N+](=O)[O-])c1 ?
DAGLB inhibitor: 6; PAFAH1B2 inh: 0; PAFAH2 FP inh: 4; PAFAH1B3 inh: 4; ATG4B inh: 3; pPAFAH inh: 5

Results for O=C(O)c1ncn(Cc2ccc(Br)cc2)c1C(=O)O ?
DAGLB inhibitor: 2; PAFAH1B2 inh: 25*; PAFAH2 FP inh: 9; PAFAH1B3 inh: 8; ATG4B inh: 7; pPAFAH inh: 1

What do the screens show for `N#Cc1ccc(OCC(=O)OCCCOC(=O)COc2ccc(C#N)cc2)cc1`?
DAGLB inhibitor: -2; PAFAH1B2 inh: 18; PAFAH2 FP inh: 4; PAFAH1B3 inh: 5; ATG4B inh: 4; pPAFAH inh: 32*

Bioassay records: PubChem BioAssay, several laboratories
